# Laboratory results as given in ChEMBL document CHEMBL1961873, “Compounds: GSK PKIS; Assays: Nanosyn kinase panel” (2012).
# How the values were obtained:
# [1] = molecular target: T1, Serine/threonine-protein kinase D2 (Homo sapiens) (UniProt Q9BZL6); conditions: at 1 µM;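 further: mean value of PRKD2 inhibition, from the GSK PKIS screening panel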
# T1 sequence (whole entry): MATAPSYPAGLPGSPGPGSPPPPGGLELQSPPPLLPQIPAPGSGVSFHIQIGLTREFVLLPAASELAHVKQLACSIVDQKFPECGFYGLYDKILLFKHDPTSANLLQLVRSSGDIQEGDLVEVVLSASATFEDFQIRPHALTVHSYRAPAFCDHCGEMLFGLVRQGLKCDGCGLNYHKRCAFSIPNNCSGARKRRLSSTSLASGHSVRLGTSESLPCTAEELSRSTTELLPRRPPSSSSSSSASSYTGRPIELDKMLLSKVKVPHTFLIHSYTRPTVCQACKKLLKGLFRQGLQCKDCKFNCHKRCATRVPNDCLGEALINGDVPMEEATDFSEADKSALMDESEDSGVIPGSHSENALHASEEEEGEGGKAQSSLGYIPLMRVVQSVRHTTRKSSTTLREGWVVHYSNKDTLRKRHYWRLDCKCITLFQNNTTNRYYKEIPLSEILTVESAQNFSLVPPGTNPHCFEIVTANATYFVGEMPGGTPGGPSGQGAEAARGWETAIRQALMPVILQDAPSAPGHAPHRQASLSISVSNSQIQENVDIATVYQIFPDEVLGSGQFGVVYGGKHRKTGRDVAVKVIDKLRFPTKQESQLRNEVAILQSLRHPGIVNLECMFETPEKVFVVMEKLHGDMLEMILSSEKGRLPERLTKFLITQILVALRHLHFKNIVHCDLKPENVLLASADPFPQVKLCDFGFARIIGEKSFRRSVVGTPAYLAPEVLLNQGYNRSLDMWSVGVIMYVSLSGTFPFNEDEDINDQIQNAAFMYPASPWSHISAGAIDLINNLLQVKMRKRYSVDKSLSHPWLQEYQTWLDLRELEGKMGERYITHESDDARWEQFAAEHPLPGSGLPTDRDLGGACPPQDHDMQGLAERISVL
# [2] = molecular target: T2, Serine/threonine-protein kinase D3 (Homo sapiens) (UniProt O94806); conditions: at 0.1 µM
# T2 sequence (whole entry): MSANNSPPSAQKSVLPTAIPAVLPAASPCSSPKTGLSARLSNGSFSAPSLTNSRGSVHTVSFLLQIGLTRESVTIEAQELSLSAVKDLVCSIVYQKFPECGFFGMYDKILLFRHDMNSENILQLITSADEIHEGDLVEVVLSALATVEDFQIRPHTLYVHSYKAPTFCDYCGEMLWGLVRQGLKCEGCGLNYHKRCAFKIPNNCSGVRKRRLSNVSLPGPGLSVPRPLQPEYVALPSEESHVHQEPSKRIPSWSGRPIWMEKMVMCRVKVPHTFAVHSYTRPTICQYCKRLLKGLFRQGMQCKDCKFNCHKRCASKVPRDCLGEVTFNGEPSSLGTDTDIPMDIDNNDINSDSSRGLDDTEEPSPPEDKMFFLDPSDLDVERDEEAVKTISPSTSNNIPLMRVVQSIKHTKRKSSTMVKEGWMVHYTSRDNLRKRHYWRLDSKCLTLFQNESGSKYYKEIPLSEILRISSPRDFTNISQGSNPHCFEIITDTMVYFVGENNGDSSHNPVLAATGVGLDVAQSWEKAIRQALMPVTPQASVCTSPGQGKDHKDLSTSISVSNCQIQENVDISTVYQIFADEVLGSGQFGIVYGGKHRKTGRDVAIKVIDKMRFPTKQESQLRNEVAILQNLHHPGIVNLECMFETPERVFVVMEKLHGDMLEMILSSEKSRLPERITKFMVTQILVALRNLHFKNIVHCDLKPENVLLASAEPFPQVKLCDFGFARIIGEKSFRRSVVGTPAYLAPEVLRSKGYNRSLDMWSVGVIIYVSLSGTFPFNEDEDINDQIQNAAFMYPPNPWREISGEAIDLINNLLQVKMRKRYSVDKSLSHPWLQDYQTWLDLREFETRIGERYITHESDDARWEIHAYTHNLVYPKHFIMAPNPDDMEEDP
# [3] = molecular target: T2, Serine/threonine-protein kinase D3 (Homo sapiens); conditions: at 1 µM
# [4] = molecular target: T3, cGMP-dependent protein kinase 1 (Homo sapiens) (UniProt Q13976); conditions: at 0.1 µM
# T3 sequence (whole entry): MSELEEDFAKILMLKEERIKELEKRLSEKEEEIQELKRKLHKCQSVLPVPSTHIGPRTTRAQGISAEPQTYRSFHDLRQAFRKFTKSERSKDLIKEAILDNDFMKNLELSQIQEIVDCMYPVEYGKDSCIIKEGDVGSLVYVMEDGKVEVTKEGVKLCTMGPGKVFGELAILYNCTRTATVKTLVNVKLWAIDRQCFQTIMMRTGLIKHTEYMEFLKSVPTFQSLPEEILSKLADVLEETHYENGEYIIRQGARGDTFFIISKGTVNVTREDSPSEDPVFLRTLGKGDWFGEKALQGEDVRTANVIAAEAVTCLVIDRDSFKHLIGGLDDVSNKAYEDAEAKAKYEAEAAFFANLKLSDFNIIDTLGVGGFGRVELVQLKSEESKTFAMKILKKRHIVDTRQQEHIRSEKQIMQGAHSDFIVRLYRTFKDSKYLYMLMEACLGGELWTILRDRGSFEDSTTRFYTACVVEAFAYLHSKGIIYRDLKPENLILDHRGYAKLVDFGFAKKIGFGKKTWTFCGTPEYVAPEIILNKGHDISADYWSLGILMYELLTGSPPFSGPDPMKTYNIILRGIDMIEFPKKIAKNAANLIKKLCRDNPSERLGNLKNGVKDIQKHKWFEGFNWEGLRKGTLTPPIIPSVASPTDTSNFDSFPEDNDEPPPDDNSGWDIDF
# [5] = molecular target: T3, cGMP-dependent protein kinase 1 (Homo sapiens); conditions: at 1 µM
# [6] = molecular target: T4, cGMP-dependent protein kinase 2 (Homo sapiens) (UniProt Q13237); conditions: at 0.1 µM
# T4 sequence (whole entry): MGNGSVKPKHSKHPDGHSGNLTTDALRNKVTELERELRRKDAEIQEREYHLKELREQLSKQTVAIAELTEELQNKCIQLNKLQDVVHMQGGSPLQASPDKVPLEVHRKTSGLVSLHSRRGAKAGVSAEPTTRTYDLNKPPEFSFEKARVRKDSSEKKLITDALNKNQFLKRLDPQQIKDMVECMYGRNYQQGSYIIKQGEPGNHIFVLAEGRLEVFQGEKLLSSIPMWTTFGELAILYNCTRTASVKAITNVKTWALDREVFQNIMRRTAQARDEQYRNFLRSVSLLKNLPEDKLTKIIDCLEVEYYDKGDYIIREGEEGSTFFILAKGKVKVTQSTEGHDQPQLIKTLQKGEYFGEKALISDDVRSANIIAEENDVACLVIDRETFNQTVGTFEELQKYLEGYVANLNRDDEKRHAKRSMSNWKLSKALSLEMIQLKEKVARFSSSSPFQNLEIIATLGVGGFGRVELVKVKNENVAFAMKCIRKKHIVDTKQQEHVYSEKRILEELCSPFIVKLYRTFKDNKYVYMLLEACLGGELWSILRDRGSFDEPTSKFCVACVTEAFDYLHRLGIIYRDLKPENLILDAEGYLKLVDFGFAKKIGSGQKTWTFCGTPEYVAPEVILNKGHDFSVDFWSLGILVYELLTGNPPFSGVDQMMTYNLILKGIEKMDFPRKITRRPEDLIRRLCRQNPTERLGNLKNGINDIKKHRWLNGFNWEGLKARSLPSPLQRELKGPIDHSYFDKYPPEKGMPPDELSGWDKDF
# [7] = molecular target: T4, cGMP-dependent protein kinase 2 (Homo sapiens); conditions: at 1 µM
# [8] = molecular target: T5, cAMP-dependent protein kinase catalytic subunit PRKX (Homo sapiens) (UniProt P51817); conditions: at 0.1 µM
# T5 sequence (whole entry): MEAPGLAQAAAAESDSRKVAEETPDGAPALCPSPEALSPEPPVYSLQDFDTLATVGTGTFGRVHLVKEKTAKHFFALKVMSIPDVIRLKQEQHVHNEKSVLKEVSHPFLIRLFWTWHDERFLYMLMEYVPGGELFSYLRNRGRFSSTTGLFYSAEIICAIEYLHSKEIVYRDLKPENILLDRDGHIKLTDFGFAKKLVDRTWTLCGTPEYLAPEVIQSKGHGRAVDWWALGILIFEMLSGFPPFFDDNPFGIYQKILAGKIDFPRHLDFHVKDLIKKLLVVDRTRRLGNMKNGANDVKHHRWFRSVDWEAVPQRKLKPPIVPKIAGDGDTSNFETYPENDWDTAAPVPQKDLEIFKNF
# [9] = molecular target: T5, cAMP-dependent protein kinase catalytic subunit PRKX (Homo sapiens); conditions: at 1 µM
# [10] = molecular target: Rho-associated protein kinase 1 (Homo sapiens) (UniProt Q13464); conditions: at 0.1 µM;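 further: values are mean percent inhibition of ROCK1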
# Sequence of Rho-associated protein kinase 1 (Homo sapiens) (Q13464 2-1354 limits assumed): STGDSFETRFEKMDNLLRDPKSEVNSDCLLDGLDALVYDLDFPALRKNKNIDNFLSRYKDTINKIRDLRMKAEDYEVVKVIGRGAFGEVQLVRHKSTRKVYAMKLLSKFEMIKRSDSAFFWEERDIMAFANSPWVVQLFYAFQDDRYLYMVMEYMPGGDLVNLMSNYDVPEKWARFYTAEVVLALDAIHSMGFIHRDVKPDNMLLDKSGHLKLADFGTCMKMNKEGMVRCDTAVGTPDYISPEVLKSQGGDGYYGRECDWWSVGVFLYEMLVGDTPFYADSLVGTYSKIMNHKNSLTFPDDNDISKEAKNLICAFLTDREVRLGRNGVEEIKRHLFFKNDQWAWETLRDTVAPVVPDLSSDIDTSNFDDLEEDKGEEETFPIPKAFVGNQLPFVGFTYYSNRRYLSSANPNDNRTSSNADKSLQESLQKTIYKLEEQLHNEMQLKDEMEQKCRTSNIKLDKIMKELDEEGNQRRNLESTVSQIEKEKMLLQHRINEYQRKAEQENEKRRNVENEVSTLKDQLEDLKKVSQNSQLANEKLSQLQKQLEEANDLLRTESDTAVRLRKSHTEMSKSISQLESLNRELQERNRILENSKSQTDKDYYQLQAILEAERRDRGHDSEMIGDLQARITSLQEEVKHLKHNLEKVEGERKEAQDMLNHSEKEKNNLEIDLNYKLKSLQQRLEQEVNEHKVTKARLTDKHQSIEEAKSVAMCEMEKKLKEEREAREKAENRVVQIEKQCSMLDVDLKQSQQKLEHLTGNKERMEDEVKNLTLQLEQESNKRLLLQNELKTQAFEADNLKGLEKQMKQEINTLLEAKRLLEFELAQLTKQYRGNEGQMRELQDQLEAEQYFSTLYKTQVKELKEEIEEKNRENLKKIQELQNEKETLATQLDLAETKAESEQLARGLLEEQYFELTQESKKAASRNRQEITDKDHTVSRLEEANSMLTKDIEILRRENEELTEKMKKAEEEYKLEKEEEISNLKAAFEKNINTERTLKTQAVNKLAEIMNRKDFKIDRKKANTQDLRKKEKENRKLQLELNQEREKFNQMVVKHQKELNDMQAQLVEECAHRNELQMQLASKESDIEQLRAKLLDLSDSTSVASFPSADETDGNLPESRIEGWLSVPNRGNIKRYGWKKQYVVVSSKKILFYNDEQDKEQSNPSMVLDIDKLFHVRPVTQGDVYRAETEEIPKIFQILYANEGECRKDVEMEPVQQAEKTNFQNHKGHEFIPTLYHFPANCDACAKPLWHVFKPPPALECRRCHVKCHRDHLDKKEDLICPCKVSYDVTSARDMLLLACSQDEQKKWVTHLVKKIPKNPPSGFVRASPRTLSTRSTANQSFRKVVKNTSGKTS
Structure (SMILES),inhibition [1],inhibition [2],inhibition [3],inhibition [4],inhibition [5],inhibition [6],inhibition [7],inhibition [8],inhibition [9],inhibition [10]
COc1ccc(-c2ccncc2)cc1C(N)=O,5.71%,5.67%,11.1%,4.34%,13.7%,2.97%,17%,2.9%,3.27%,2.65%
NS(=O)(=O)c1cccc(-c2ccc3c(NC(=O)C4CC4)n[nH]c3c2)c1,-0.76%,-0.43%,0.3%,0.48%,0.57%,0.6%,1.3%,0.01%,1.02%,1.29%
COc1ccc(-c2coc3ncnc(N)c23)cc1,6.47%,4.56%,7.56%,2.84%,3.68%,2.51%,3.93%,1.76%,1.11%,3.01%
COC(=O)Nc1nc2cc(Oc3ccc(NC(=O)Nc4cccc(C(=O)O)c4)cc3)ccc2[nH]1,-1.55%,-2.32%,-3.85%,-0.28%,2.77%,1.1%,0.86%,0.76%,1.8%,0.24%
CCCN1CCC=C(c2ccc(Nc3nc(Nc4ccccc4C(N)=O)c4cc[nH]c4n3)c(C)c2)C1,68.5%,18.8%,61.7%,4.43%,18.8%,5.72%,31.8%,2.31%,2.1%,2.33%
COc1cc2ncn(-c3cc(O[C@@H](C)c4ccccc4Cl)c(C(N)=O)s3)c2cc1OC,2.84%,4.96%,4.78%,3.4%,4.72%,4.02%,5.22%,3.8%,3.91%,2.15%
CNC(=O)c1cncc(/C=C/c2c(Cl)cccc2Cl)c1,3.77%,1.19%,4.45%,4.02%,5.23%,1.23%,4.56%,1.86%,1.79%,1.46%
COc1ccccc1Nc1ncc(-c2ccccc2)o1,2.18%,4.57%,4.66%,3.64%,1.96%,3.07%,2.81%,2.55%,3.03%,2.99%
